Results as given in PubChem BioAssay AID624094 (National Center for Advancing Translational Sciences (NCATS), 2012).
Records with an inconclusive call do not appear. Calls of active or inactive are those of the source. Calls follow the shape of the dose curve; as a rule, active = well fitted inhibition curve with a large enough effect; inconclusive = small, poorly fitted or top-dose-only effect; inactive = flat fitted curve, though single readings scatter.

These compounds were tested against Dual specificity protein kinase CLK4 (Homo sapiens) (UniProt Q9HAZ1) (assay: Confirmation Assay for Inhibitors of Clk4 (Kinase-Glo Assay): KU probe). Conditions: recombinant Clk4, Kinase-Glo ATP luminescence; series mostly up to 76.9 µM.
Sequence of Dual specificity protein kinase CLK4 (Homo sapiens) (Q9HAZ1 whole entry, looked up): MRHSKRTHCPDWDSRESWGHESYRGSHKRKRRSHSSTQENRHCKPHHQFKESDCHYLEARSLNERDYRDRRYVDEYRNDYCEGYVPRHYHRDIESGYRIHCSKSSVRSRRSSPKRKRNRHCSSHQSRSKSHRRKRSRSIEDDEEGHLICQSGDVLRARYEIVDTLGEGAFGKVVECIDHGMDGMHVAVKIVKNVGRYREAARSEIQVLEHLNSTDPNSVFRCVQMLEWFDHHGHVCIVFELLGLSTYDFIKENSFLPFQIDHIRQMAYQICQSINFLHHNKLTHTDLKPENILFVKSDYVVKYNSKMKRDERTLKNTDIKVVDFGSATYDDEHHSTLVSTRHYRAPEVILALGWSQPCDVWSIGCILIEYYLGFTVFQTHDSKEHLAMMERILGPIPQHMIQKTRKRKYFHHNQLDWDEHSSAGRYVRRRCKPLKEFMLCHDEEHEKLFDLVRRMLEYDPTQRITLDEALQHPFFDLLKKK
Description: NIH Molecular Libraries Probe Production Centers Network [MLPCN] NIH Chemical Genomics Center [NCGC] MLPCN Grant: 1R03MH084827-01 Assay Submitter (PI): Tom Misteli NCGC Assay Overview: Clk4 (Invitrogen, cat# PV3839) was assayed using ATP and the RS repeat peptide (AnaSpec cat # 61722) as substrates. Following the Clk4 reaction, the remaining ATP levels were detected using Promega Kinase-Glo technology wherein the remaining ATP from the kinase reaction is detected using Ultra-Glo luciferase and D-luciferin which generates a bioluminescence signal from the ATP.
NCGC Assay Protocol Summary: Two uL/well of substrate-buffer solution (100 uM RS peptide, 1 uM ATP, 25 mM Tris pH7.5, 10 mM MgCl2, 0.5 mM EGTA, 2.5 mM DTT, 0.01% Triton X-100 final concentration) was dispensed into 1536-well, assay plates (Greiner, solid white medium-binding plates) with Aurora Discovery BioRAPTR Flying Reagent Dispenser (FRD; Beckton-Dickenson). Using a Kalypsys pin tool equipped with a 1536-pin tool, 23 nL of compound solution was transferred to the assay plate. One uL/ well Clk4-buffer solution (25 nM Clk4, 25 mM Tris pH 7.5, 10 mM MgCl2, 0.5 mM EGTA, 2.5 mM DTT, 0.01% Triton X-100, final concentrations) was then added using the FRD yielding a total kinase reaction volume of 3 uL/ well. After 4.5 hours of room temperature incubation, 3 uL Kinase-Glo reagent was added for a final assay volume of 6 uL/ well. Luminescence was detected with the ViewLux plate reader (Perkin Elmer, Waltham, MA) after 5 min incubation using a 5 second exposure time and 2x binning.

Compound | Potency
CN(C)c1ccc(-c2nccc(NCc3cccs3)n2)cc1 | 9230 nM (active)
Cc1ccc(CNc2ccnc(-c3cccc(C#N)c3)n2)cc1 | 23200 nM (active)
O=C(Nc1ccnc(-c2ccc3c(c2)OCO3)n1)c1cnc(Cl)c(Cl)c1 | inactive
COc1cccc(-c2nccc(NCc3ccc(Cl)c(Cl)c3)n2)c1 | 14600 nM (active)
Cc1c(-c2ccnc(NCc3ccc(Cl)cc3)n2)sc(=O)n1C | 58.2 nM (active)
Cc1csc(CNc2ncnc3ccc(-c4ccc(C(=O)O)o4)cc23)n1 | 292 nM (active)
c1cncc(CNc2nccc(-c3ccc4cn[nH]c4c3)n2)c1 | 41.2 nM (active)
c1nc(NCC2CCOC2)c2cc(-c3ccc4c(c3)OCO4)ccc2n1 (stereo not given) | 58.2 nM (active)
c1coc(CNc2ncnc3ccc(-c4ccc5c(c4)OCO5)cc23)c1 | 46.3 nM (active)
O=[N+]([O-])c1cc(Nc2nccc(-c3ccc4c(c3)OCO4)n2)cc(C(F)(F)F)c1 | 104 nM (active)
Clc1cc(Cl)cc(CNc2ccnc(-c3ccc4c(c3)OCO4)n2)c1 | 4120 nM (active)
CCNC(=O)c1ccc(-c2ccc3ncnc(NCC4CCCO4)c3c2)o1 (stereo not given) | 328 nM (active)
c1nc(NCCC2CCCO2)c2cc(-c3ccc4c(c3)OCO4)ccc2n1 (stereo not given) | 51.9 nM (active)
Brc1cc(Br)cc(CNc2ccnc(-c3ccc4c(c3)OCO4)n2)c1 | 5820 nM (active)
COc1cccc(-c2nccc(NCc3ccc(Cl)cc3)n2)c1 | 13000 nM (active)
Fc1cc(CNc2ccnc(-c3ccc4c(c3)OCO4)n2)ccc1Cl | 13000 nM (active)
FC(F)(F)c1cccc(Nc2nccc(-c3ccc4c(c3)OCO4)n2)c1 | 65.4 nM (active)
O=c1cnc2cnc(Nc3ccccc3)nc2n1CCc1ccccc1 | 184 nM (active)
c1cncc(CNc2ccnc(-c3ccc4ccccc4c3)n2)c1 | 14600 nM (active)
COc1ccc(-c2ccnc(NCc3ccc(Cl)c(Cl)c3)n2)cc1 | 184 nM (active)

Compound | Potency
O=C(O)c1ccc(-c2ccc3ncnc(NCc4nccs4)c3c2)o1 | 923 nM (active)
Clc1ccc(CNc2cc(-c3ccc4c(c3)OCO4)ncn2)cc1 | 2320 nM (active)
COc1ccc(CNc2ccnc(-c3cccc(C#N)c3)n2)cc1 | 9230 nM (active)
CN(CC1CCCCO1)c1ncnc2ccc(-c3ccc4c(c3)OCO4)cc12 (stereo not given) | 46.3 nM (active)
c1nc(NC[C@@H]2CCCO2)c2cc(-c3ccc4c(c3)OCO4)ccc2n1 | 29.2 nM (active)
COc1ccc(CNc2ccnc(-c3ccc(N(C)C)cc3)n2)cc1 | inactive
O=C(O)c1ccc(-c2ccc3ncnc(NCC4CCCO4)c3c2)o1 (stereo not given) | 654 nM (active)
c1cc(-c2ccoc2)nc(-c2ccc3c(c2)OCO3)n1 | 4120 nM (active)
c1coc(-c2ccnc(-c3ccc4c(c3)OCO4)n2)c1 | 8230 nM (active)
COc1ccc(-c2nccc(NCc3ccc(Cl)c(Cl)c3)n2)cc1 | 11600 nM (active)
CN(C)c1ccc(-c2ncccn2)cc1 | inactive
COc1cccc(-c2ccnc(NCc3ccc(Cl)cc3)n2)c1 | 5820 nM (active)
Clc1ccc(Nc2nccc(-c3ccc4c(c3)OCO4)n2)cc1 | 368 nM (active)
O=C(O)c1ccc(-c2ccc3ncnc(N4CCOCC4)c3c2)o1 | 582 nM (active)
CC(C)(C)CNc1ncnc2ccc(-c3ccc(C(=O)O)o3)cc12 | 463 nM (active)
Nc1ncnc2c1c(I)cn2C1OC(CO)C(O)C1O (stereo not given) | 11.6 nM (active)
Cc1csc(CNc2ncnc3ccc(-c4ccc(CO)o4)cc23)n1 | 923 nM (active)
Cc1c(-c2ccnc(NCc3cccnc3)n2)sc(=O)n1C | 46.3 nM (active)
Clc1ccc(CNc2nccc(-c3ccc4cn[nH]c4c3)n2)cc1Cl | 5820 nM (active)
c1nc(NCC2CCCCO2)c2cc(-c3ccc4c(c3)OCO4)ccc2n1 (stereo not given) | 29.2 nM (active)
